In PubChem BioAssay (EPA / NIEHS):
Active and inactive are the calls of the source. The calls were made as follows: active = hit-call score of the fitted dose curve at least 0.9, where 1 is the maximum; inactive = score below 0.9.

Assays:
Conditions in all cases: mRNA level, 48 h; actives raise or lower the signal
[1] = read-out: growth arrest and DNA damage 45 (GADD45G), GADD45G (gene 10912); assay: LTEA_HepaRG_GADD45G: Life Technologies and Expression Analysis (LTEA) Assay for growth arrest and DNA damage 45 (GADD45G) using HepaRG (AID 2283499)
Summary of the method: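 Gain or loss of GADD45G mRNA, quantified by TaqMan qRT-PCR against three housekeeping genes, is fitted in both directions relative to 0.5% DMSO. Human HepaRG cultures receive test chemical for 48 h at up to 100 uM.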

[2] = read-out: Glutamate-cysteine ligase regulatory (GCLM), GCLM (gene 2730); assay: LTEA_HepaRG_GCLM: Life Technologies and Expression Analysis (LTEA) Assay for Glutamate-cysteine ligase regulatory (GCLM) using HepaRG (AID 2283500)
Summary of the method: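 Human liver HepaRG cultures receive test chemicals for 48 hours at up to 100 uM in 0.5% DMSO. GCLM expression is measured by qRT-PCR and analysed for increases or decreases against vehicle.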

[3] = read-out: Glutathione S-transferase M3 (GSTM3), GSTM3 (gene 2947); assay: LTEA_HepaRG_GSTM3: Life Technologies and Expression Analysis (LTEA) Assay for Glutathione S-transferase M3 (GSTM3) using HepaRG (AID 2283501)
Summary of the method: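 HepaRG, plated 48 h, then serum-free induction medium; test chemical 48 h, duplicate; 100 uM top, half-log x8, 0.5% DMSO. Read-out: GSTM3 mRNA (TaqMan qRT-PCR, Fluidigm array). Bidirectional fit vs DMSO.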

[4] = read-out: 3-Hydroxy-3-Methylglutaryl-CoA Synthase 2 (HMGCS2), HMGCS2 (gene 3158); assay: LTEA_HepaRG_HMGCS2: Life Technologies and Expression Analysis (LTEA) Assay for 3-Hydroxy-3-Methylglutaryl-CoA Synthase 2 (HMGCS2) using HepaRG (AID 2283504)
Summary of the method: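 HepaRG, plated 48 h then switched to serum-free induction media; cmpd 8-pt, max 100 uM, 1/2-log, 0.5% DMSO, n=2, 48 h. HMGCS2 mRNA by Fluidigm TaqMan qRT-PCR, ACTB/GAPDH/POLR2A norm; bidirectional fit vs DMSO.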

[5] = read-out: HGF (gene 3082); assay: LTEA_HepaRG_HGF: Life Technologies and Expression Analysis (LTEA) Assay for Hepatocyte Growth Facto (HGF) using HepaRG (AID 2283505)
Summary of the method: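 Read-out is HGF transcript level by qRT-PCR, normalized to three housekeeping genes, fitted bidirectionally against 0.5% DMSO vehicle. Human HepaRG cells received test chemicals for 48 h at up to 100 uM.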

[6] = read-out: Intercellular Adhesion Molecule 1 (ICAM1), ICAM1 (gene 3383); assay: LTEA_HepaRG_ICAM1: Life Technologies and Expression Analysis (LTEA) Assay for Intercellular Adhesion Molecule 1 (ICAM1) using HepaRG (AID 2283507)
Summary of the method: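 Readout is qRT-PCR mRNA level, normalized to three housekeeping genes and fitted bidirectionally against 0.5% DMSO vehicle. Human HepaRG cultures received compound for 48 h, top concentration 100 uM with half-log dilutions.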

[7] = read-out: Insulin-like growth factor-binding protein 1 (IGFBP1), IGFBP1 (gene 3484); assay: LTEA_HepaRG_IGFBP1: Life Technologies and Expression Analysis (LTEA) Assay for Insulin-like growth factor-binding protein 1 (IGFBP1) using HepaRG (AID 2283508)
Summary of the method: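 Thawed HepaRG cells are plated for 48 h, switched to serum-free induction medium, then dosed in duplicate for another 48 h (100 uM top, half-log steps). Lysates in RLT go to qRT-PCR, and gain or loss of signal is fitted relative to vehicle.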

[8] = read-out: Interleukin 6 (IL6), IL6 (gene 3569); assay: LTEA_HepaRG_IL6: Life Technologies and Expression Analysis (LTEA) Assay for Interleukin 6 (IL6) using HepaRG (AID 2283509)
Summary of the method: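 Differentiated human HepaRG cells, plated 48 h then switched to serum-free induction medium, were exposed in duplicate for 48 h to eight half-log concentrations up to 100 uM in 0.5% DMSO. IL6 mRNA measured by qRT-PCR, normalized to ACTB/GAPDH/POLR2A.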

[9] = read-out: Interleukin 6 Receptor (IL6R), IL6R (gene 3570); assay: LTEA_HepaRG_IL6R: Life Technologies and Expression Analysis (LTEA) Assay for Interleukin 6 Receptor (IL6R) using HepaRG (AID 2283510);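 as to AC50: TaqMan qRT-PCR signal normalized to ACTB GAPDH and POLR2A housekeeping genes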
Summary of the method: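 Concentration-response in human liver HepaRG cells: eight concentrations from 100 uM downward by half-logs, 48 h exposure, 0.5% DMSO vehicle. IL6R mRNA change measured by qRT-PCR and fitted in both directions relative to vehicle.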

[10] = read-out: Potassium channel subfamily K member 1 (KCNK1), KCNK1 (gene 3775); assay: LTEA_HepaRG_KCNK1: Life Technologies and Expression Analysis (LTEA) Assay for Potassium channel subfamily K member 1 (KCNK1) using HepaRG (AID 2283511)
Summary of the method: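 Differentiated human HepaRG cells in serum-free induction medium were exposed in duplicate for 48 h to 8 half-log concentrations up to 100 uM in 0.5% DMSO. KCNK1 mRNA was measured by TaqMan qRT-PCR, normalized to ACTB, GAPDH and POLR2A, and fitted bidirectionally versus DMSO.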

[11] = read-out: Keratin 19 (KRT19), KRT19 (gene 3880); assay: LTEA_HepaRG_KRT19: Life Technologies and Expression Analysis (LTEA) Assay for Keratin 19 (KRT19) using HepaRG (AID 2283512)
Summary of the method: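 KRT19 transcript levels, measured by Fluidigm qRT-PCR against three housekeeping genes, are fitted for gain or loss of signal relative to DMSO. Human HepaRG cells receive test chemicals (top 100 uM, half-log steps, 0.5% DMSO) for 48 hours.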

[12] = read-out: Lipase C (LIPC), LIPC (gene 3990); assay: LTEA_HepaRG_LIPC: Life Technologies and Expression Analysis (LTEA) Assay for Lipase C (LIPC) using HepaRG (AID 2283514)
Summary of the method: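 Differentiated human HepaRG cells in serum-free induction medium were exposed in duplicate for 48 h to eight concentrations (top 100 uM, half-log steps, 0.5% DMSO). LIPC mRNA was quantified by TaqMan qRT-PCR, normalized to ACTB, GAPDH and POLR2A, with bidirectional fitting versus DMSO.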

[13] = read-out: Lipoprotein lipase (LPL), LPL (gene 4023); assay: LTEA_HepaRG_LPL: Life Technologies and Expression Analysis (LTEA) Assay for Lipoprotein lipase (LPL) using HepaRG (AID 2283515)
Summary of the method: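 Differentiated human HepaRG cells in serum-free induction medium were exposed in duplicate for 48 h to eight half-log concentrations (top 100 uM) in 0.5% DMSO. LPL mRNA was quantified by TaqMan qRT-PCR, normalized to ACTB, GAPDH and POLR2A.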

[14] = read-out: MicroRNA 122 (MIR122), gene 406906; assay: LTEA_HepaRG_MIR122: Life Technologies and Expression Analysis (LTEA) Assay for MicroRNA 122 (MIR122) using HepaRG (AID 2283516); also: the transcript read is the microRNA miR-122
Summary of the method: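 HepaRG, 48 h exposure, 8-pt half-log from 100 uM, 0.5% DMSO; TaqMan qRT-PCR; bidirectional fit vs DMSO.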

[15] = read-out: Hypoxia-inducible factor 1-alpha (Homo sapiens) (UniProt Q16665); assay: LTEA_HepaRG_HIF1A: Life Technologies and Expression Analysis (LTEA) Assay for Hypoxia-inducible factor 1 (HIF1A) Trancription factor using HepaRG (AID 2283503)
Summary of the method: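 HepaRG, 48 h exposure, 8-pt half-log series from 100 uM, 0.5% DMSO vehicle, duplicates. Readout: HIF1A transcript by qRT-PCR (Fluidigm array), housekeeping-normalised. Bidirectional curve fit vs DMSO baseline.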

[16] = read-out: JUN Transcription Factor, JUN (gene 3725); assay: LTEA_HepaRG_JUN: Life Technologies and Expression Analysis (LTEA) Assay for JUN Transcription Factor using HepaRG (AID 2283513)
Summary of the method: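 Human HepaRG liver cells receive test chemicals in 0.5% DMSO for 48 h across an eight-point range topping at 100 uM. Expression changes in JUN are scored in both directions against the DMSO vehicle.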

[17] = read-out: matrix metalloproteinase-10 (MMP10), MMP10 (gene 4319); assay: LTEA_HepaRG_MMP10: Life Technologies and Expression Analysis (LTEA) Assay for matrix metalloproteinase-10 (MMP10) using HepaRG (AID 2283517)
Summary of the method: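 HepaRG, collagen I, ~100,000 cells/well; serum-free induction medium; 48 h exposure, duplicate, 8-pt half-log to 100 uM, 0.5% DMSO. Readout: TaqMan qRT-PCR, normalized to ACTB/GAPDH/POLR2A; bidirectional fit vs DMSO.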

[18] = read-out: Heat shock 70 kDa protein 1 (HSPA1A), gene 3303; assay: LTEA_HepaRG_HSPA1A: Life Technologies and Expression Analysis (LTEA) Assay for Heat shock 70 kDa protein 1 (HSPA1A) using HepaRG (AID 2283502)
Summary of the method: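 HSPA1A induction in human HepaRG liver cells is measured after 48 h of chemical treatment (100 uM maximum, 0.5% DMSO vehicle). Expression comes from qRT-PCR normalized to endogenous controls.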

[19] = read-out: Insulin Like Growth Factor 1 (IGF1), IGF1 (gene 3479); assay: LTEA_HepaRG_IGF1: Life Technologies and Expression Analysis (LTEA) Assay for Insulin Like Growth Factor 1 (IGF1) using HepaRG (AID 2283506)
Summary of the method: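 Using human HepaRG liver cells, IGF1 transcript induction or suppression is measured 48 h after dosing across eight concentrations capped at 100 uM. Values derive from bidirectional concentration-response fitting with DMSO as baseline.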

Measured: AC50

Sequence of Hypoxia-inducible factor 1-alpha (Homo sapiens) (Q16665 whole entry, looked up): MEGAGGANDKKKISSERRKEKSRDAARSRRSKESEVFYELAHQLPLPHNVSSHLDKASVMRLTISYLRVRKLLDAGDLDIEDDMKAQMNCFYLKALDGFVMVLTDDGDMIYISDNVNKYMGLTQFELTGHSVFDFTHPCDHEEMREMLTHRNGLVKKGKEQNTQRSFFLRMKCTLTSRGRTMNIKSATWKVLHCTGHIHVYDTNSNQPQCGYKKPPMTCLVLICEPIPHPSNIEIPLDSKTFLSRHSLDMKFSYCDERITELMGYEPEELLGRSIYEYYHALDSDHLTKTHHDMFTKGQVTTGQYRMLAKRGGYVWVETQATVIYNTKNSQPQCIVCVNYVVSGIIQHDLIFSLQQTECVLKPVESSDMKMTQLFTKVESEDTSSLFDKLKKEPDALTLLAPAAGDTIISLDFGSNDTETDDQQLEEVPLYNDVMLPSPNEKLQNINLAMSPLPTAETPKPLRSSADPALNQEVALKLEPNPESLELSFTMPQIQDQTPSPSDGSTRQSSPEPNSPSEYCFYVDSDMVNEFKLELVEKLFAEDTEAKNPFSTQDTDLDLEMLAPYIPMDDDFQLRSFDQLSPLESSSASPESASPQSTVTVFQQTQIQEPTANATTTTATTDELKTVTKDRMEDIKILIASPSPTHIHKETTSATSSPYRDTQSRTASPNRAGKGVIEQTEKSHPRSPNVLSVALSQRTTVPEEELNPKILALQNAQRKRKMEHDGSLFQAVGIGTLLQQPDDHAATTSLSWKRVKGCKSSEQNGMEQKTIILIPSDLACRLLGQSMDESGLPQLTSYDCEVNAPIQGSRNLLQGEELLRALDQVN

Nc1ccc(S(=O)(=O)c2ccc(N)cc2)cc1
not listed: [15] | [16] | [17] | [18] | [19]
inactive: all other assays above

CC(CO)OC(C)CO (centres undefined) (tested in a mixture with another compound)
not listed: [14] | [18] | [19]
inactive: all other assays above

CCCCC(CC)COC(=O)CC(C(=O)OCC(CC)CCCC)S(=O)(=O)O (centres undefined)
active: [1] 87 µM | [2] 79.7 µM | [18] 38.1 µM | [7] 90.7 µM | [8] 91.4 µM | [13] 82.1 µM
not listed: [4] | [16]
inactive: all other assays above

Cc1ccc(Cl)cc1
not listed: [4] | [16] | [18]
inactive: all other assays above

CCc1c(C(=O)NN2CCCCC2)nn(-c2ccc(Cl)cc2Cl)c1-c1ccc(Br)cc1
active: [1] 41.6 µM | [2] 50 µM | [15] 86.6 µM | [5] 90.4 µM | [19] 50 µM | [6] 26.6 µM | [7] 31.6 µM | [8] 76.5 µM | [9] 89.1 µM | [10] 58.6 µM | [11] 50 µM | [16] 50 µM | [12] 34.2 µM | [13] 4.13 µM
inactive: [3]

CCCCCCOCCO
not listed: [4] | [14] | [17] | [19]
inactive: all other assays above

COCCOC[C@H](CC1(C(=O)NC2CCC(C(=O)O)CC2)CCCC1)C(=O)Oc1ccc2c(c1)CCC2 (some centres undefined)
not listed: [17] | [18]
inactive: all other assays above

COc1cc(S(=O)(=O)O)c(C)cc1N=Nc1c(O)ccc2cc(S(=O)(=O)O)ccc12
not listed: [4] | [16] | [17]
inactive: all other assays above

CC(=O)OCCOCCOCCOC(C)=O
not listed: [4] | [14] | [18] | [19]
inactive: all other assays above

CCCCCCCC=O
active: [11] 1.32 µM
not listed: [4] | [14] | [16] | [17] | [19]
inactive: all other assays above

Cc1c(C(=O)O)c(O)cc2c1C(=O)c1c(O)c([C@@H]3O[C@H](CO)[C@@H](O)[C@H](O)[C@H]3O)c(O)c(O)c1C2=O
not listed: [4] | [19]
inactive: all other assays above

Clc1cc(Cl)c(Cl)cc1Cl
not listed: [4] | [14] | [16] | [17] | [18]
inactive: all other assays above

Nc1nc(N)c2nc(CNc3ccc(C(=O)N[C@@H](CCC(=O)O)C(=O)O)cc3)cnc2n1
active: [7] 0.0937 µM
not listed: [15] | [16] | [18] | [19]
inactive: all other assays above

COCCOCCOC
active: [2] 0.925 µM | [3] 2.14 µM | [15] 9.92 µM | [5] 1.5 µM | [6] 0.87 µM | [7] 0.683 µM | [16] 0.582 µM | [12] 0.983 µM | [13] 1.21 µM
inactive: [1] | [18] | [19] | [8] | [9] | [10] | [11] | [14] | [17]
